KDM5B inh = blocks human KDM5B histone demethylase activity; KDM5B demethylase, FDH-coupled NADH fluorescence (FDH is formaldehyde dehydrogenase); AID 1347165; hit rate 2.6% among 220,000; Potency, µM (top dose mostly 57.7 µM), most hits filed as inhibitors; active = well fitted inhibition curve with a large enough effect; note: 0% is about no effect; nearly all actives have a fitted effect of over 70% in size
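Compound dilutions met 200 nM (final) KDM5BΔAP for 10 min at room temperature before substrate addition. The substrate mix held 12.5 µM H3K4me3 with cofactors 25 µM α-ketoglutarate and 50 µM Fe²⁺. NADH signal gain over 30 min defined activity.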
* hit, by the source's call. Many of the other results were omitted from the sample, so hits are more common in it than they were. Potency is the fitted concentration of half-maximal effect.

For Cc1ncoc1C(=O)N[C@@H]1CN(Cc2cccnc2)C[C@H]1CN(C)C the results were KDM5B inh inactive.
Screening COCCCNC(=O)c1c(-c2ccccc2)c(-c2ccccc2)nn(C)c1=O returned KDM5B inh inactive.
`O=C(Nc1ccc(N2CCOCC2)nc1)c1ccccc1Cl` gave KDM5B inh inactive.
Screening COC(=O)c1ccc(COC(=O)CC23CC4CC(CC(O)(C4)C2)C3)cc1 returned KDM5B inh inactive.
`S=C(NCCCCc1ccccc1)Nc1cccc(Cl)c1Cl` gave KDM5B inh inactive.
Screening CN(C)C(=O)c1ccc(-c2ccc(N3CCCCCC3)nc2)cc1 returned KDM5B inh 28.2µM*.
Screening CC(C)(C)CNc1ccc(C(=O)N2CCC(CN3CCCC3=O)CC2)cn1 returned KDM5B inh 14.1µM*.
For CCc1ccc(C(=O)N2CCC(c3cc(-c4cccc(OC)c4)n[nH]3)CC2)cc1 the results were KDM5B inh inactive.
For Cn1c(CNC(=O)C2(C)CCCCC(=O)N2)nc2ccccc21 (configuration not stated) the results were KDM5B inh inactive.
For CSc1ccc(NC(=O)c2ccc(F)c(F)c2)cc1 the results were KDM5B inh inactive.
Screening COc1ccc(C)cc1NC(=O)Cn1c(N2CCc3ccccc3C2)nc(C)cc1=O returned KDM5B inh inactive.
`COCCCNC(=O)c1nc2nc(-c3ccccc3)c(Cl)cc2n1C` gave KDM5B inh inactive.
For CN(C)C(=O)c1nc(-c2ccc(F)cc2)c2cnccn12 the results were KDM5B inh 35.5µM*.
For COc1ccc(-c2ccc3nnc(CNC(=O)c4cccc(NC(C)=O)c4)n3n2)cc1 the results were KDM5B inh 28.2µM*.
COc1ccc(NC(=O)c2ncoc2-c2cccc(C)c2)c(OC)c1 was read as KDM5B inh inactive.
For O=C(c1cn2ccsc2n1)N1CC[C@H](CO)[C@@H](O)C1 the results were KDM5B inh inactive.
O=C(O)CCC(=O)NCCN1CCCC1 was read as KDM5B inh inactive.
For COc1ccccc1-c1cnc(NCc2ccccc2)c2c1CCO2 the results were KDM5B inh 35.5µM*.
Screening CC(C)CCN1CCCC2(C1)C(=NC1CCCC1)NC(=O)N2c1cc(F)cc(F)c1 (configuration not stated) returned KDM5B inh inactive.
For COC(=O)CNC(=O)c1nc2sccn2c1Br the results were KDM5B inh inactive.
For O=C1CC(c2ccccc2)N(C(=O)CNC(=O)c2ccc3cc[nH]c3c2)CCCCCN1 (configuration not stated) the results were KDM5B inh 25.1µM*.
For CCNC(=O)CN1CCN(Cc2coc(-c3ccccc3)n2)CC1 the results were KDM5B inh inactive.
`Cc1noc(C)c1-c1cc2c(c(-c3ccc(CO)cc3)c1)C(=O)N(C)C2` gave KDM5B inh inactive.
Screening O=C(C(Sc1nncn1-c1ccccc1F)c1ccccc1)N1CCCCC1 (configuration not stated) returned KDM5B inh inactive.
COc1cccc(CC(=O)N2CCC(N3CC(OCC4CC4)C34CCOCC4)CC2)c1 (configuration not stated) was read as KDM5B inh inactive.
Screening COCc1ccc(C(=O)Nc2cccc(C(=O)Nc3cccc(C(F)(F)F)c3)c2)cc1 returned KDM5B inh inactive.
For Cc1cccc(C(C)C)c1NC(=O)c1nn(C)c(=O)c2ccccc12 the results were KDM5B inh inactive.
`CC[C@@H](C)[C@H](NC(=O)[C@H](C)n1nnc2ccccc2c1=O)C(=O)O` gave KDM5B inh inactive.
`O=C(c1ccccc1Cl)N1CCN(c2nc3ncccc3o2)CC1` gave KDM5B inh 20µM*.
`O=C(Cn1ccc2ccc(Cl)cc21)Nc1ccc2c(c1)OCO2` gave KDM5B inh inactive.
`O=C(NCc1nnc2ccc(-c3ccc(Cl)cc3)nn12)c1cccc(Br)c1` gave KDM5B inh 28.2µM*.
Screening O=C(/C=C/c1ccc(-c2ccc(Cl)c(Cl)c2)o1)c1ccc(Br)cc1 returned KDM5B inh inactive.
Screening Cc1c(Cl)cccc1NC(=O)c1n[nH]c(=O)c2ccccc12 returned KDM5B inh inactive.
For O=C(Cn1c(=O)[nH]c2c(-c3ccccc3F)c[nH]c2c1=O)NCc1ccc2c(c1)OCO2 the results were KDM5B inh inactive.
`Cn1cccc1C(=O)NCc1ccc(Cl)cc1` gave KDM5B inh inactive.
Screening Cc1ccc(SC(Sc2ccc(C)cc2)(C(=O)c2ccccc2)C(=O)c2ccccc2)cc1 returned KDM5B inh inactive.
CS(=O)(=O)Cc1cccc(C(=O)Oc2ccc(C34CC5CC(CC(C5)C3)C4)cc2)c1 was read as KDM5B inh inactive.
For Cc1cccc(-c2ncc(CN(C)Cc3cccc4ncccc34)cn2)c1 the results were KDM5B inh inactive.
Screening COc1cc(-c2onc(C)c2C(=O)NCc2ccc(F)cc2F)cc(OC)c1OC returned KDM5B inh inactive.

From PubChem BioAssay
